Pf growth 48h: P. falciparum growth inhibition at 48 hours (one generation); Potency, µM (series often up to 28.7 µM), for the others: at the top dose activity change, negative = inhibition, usual class: inhibitors; 310,000 compounds, 5.9% hits; P. falciparum luciferase growth in erythrocytes, 48 h; further: potency means the concentration at half of the fitted maximal effect
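First compound was added to culture medium, then infected red cells at 0.1% parasitemia and 2% hematocrit (final). After incubation at 37 C under 5% CO2, luciferase detection reagent was dispensed and light output recorded.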
HCV inh: blocks hepatitis C virus; Huh7.5.1 HCVcc-Cre infection, luciferase reporter, 44 h; Potency, µM (titrated, usually from 41.8 µM), without a hit: at the highest dose activity change, negative = inhibition, most hits filed as inhibitors; 340,000 compounds, 3.4% hits; AID 651820; further: potency means the concentration at half of the fitted maximal effect
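Seed cells (1,000/well) for 4 h; treat with compound and infect with HCVcc-Cre, moi about 0.5. Incubate 44 h, then detect luciferase activity.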
HCMV antiviral: blocks human cytomegalovirus replication; 410,000 compounds, 4.5% hits; activity change, negative = inhibition, % at 57.5 µM; HFF cells, HCMV-luciferase reporter, 72 h; hits give low values; in the data active means activity change below about -60%; inconclusive means no clear call, values can overlap the other calls; inactive means above about -39%
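Human foreskin fibroblasts infected with luciferase-reporter HCMV at MOI 1 PFU/cell, compounds at two doses. Luciferase measured 72 h post infection; normalized to buffer-only basal and Salinomycin (10uM) controls.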
LASV entry inh: Lassa virus entry inhibition; Lassa virus pseudotype entry inhibition, cell reporter; Potency, µM (top dose mostly 37.9 µM), inactives show at the highest dose activity change, negative = inhibition, hits mostly inhibitors; 300,000 compounds, 1.2% hits; calls by dose curve; tested in HEK293 cells; further: potency means the concentration at half of the fitted maximal effect; nearly all actives have a fitted effect of over 50% in size
Pf growth 96h: inhibits malaria parasite growth, 96 h | 320,000 compounds, 6.9% hits | Potency, µM (titrated, usually from 28.7 µM), for the others: at the highest dose activity change, negative = inhibition, actives largely listed as inhibitors | P. falciparum luciferase reporter growth, 96 h; further: potency means the concentration at half of the fitted maximal effect
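Two-generation exposure (96 h) targets delayed-death phenotype. Reporter parasites carrying integrated firefly luciferase, in red cells at 2% hematocrit and 0.05% parasitemia final, kept at 37 C, 5% CO2; luminescence loss indicates inhibition.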
MARV entry inh: inhibitors of Marburg virus binding or cell entry. Potency, µM (titrated, usually from 37.8 µM), for inactives: top-dose activity change, negative = inhibition, hits mostly inhibitors. 300,000 compounds, 1.8% hits. Marburg virus pseudotyped entry inhibition, cell reporter; calls by dose curve; tested in HEK293 cells; further: potency means the concentration at half of the fitted maximal effect
Starred values were filed as active, the others as inactive; [ ] = another dose, or the depositor's remark. A selection: hits, their analogues and other compounds. The true share with any hit is near 14%. Unless noted, the call rests on the fitted dose curve; in most records, active means well fitted inhibition curve with a large enough effect; inconclusive means small, poorly fitted or top-dose-only effect, or another doubt; inactive means no such curve, though single readings can be large or run the other way. On the % scale 0 is the no-effect control and ±100 the full control effect.

`COc1ccc(N2C(=O)CC(Sc3nnc(-c4ccccc4)o3)C2=O)cc1` (stereo not given) gave Pf growth 48h -6%, HCV inh inconclusive, HCMV antiviral 7, LASV entry inh -1%, Pf growth 96h -12% and MARV entry inh -30%.
`N#Cc1nc(-c2ccc(COc3ccccc3)o2)oc1NCc1cccnc1` gave HCMV antiviral -14, LASV entry inh -2%[46.1 µM] and MARV entry inh -8%[46.1 µM].
`CCN(C(=O)CSc1nc(C)nc2sc(C)c(C)c12)c1ccc(F)cc1` gave Pf growth 48h -29%, HCV inh 6%, HCMV antiviral 16 and Pf growth 96h 0%.
C/C(=N\NC(=S)NCc1ccccc1)c1ccccc1F was read as Pf growth 48h inconclusive, HCV inh inconclusive, HCMV antiviral -5, LASV entry inh inconclusive, Pf growth 96h -28% and MARV entry inh inconclusive.
Screening OC[C@H]1O[C@H](n2cnc3c(N[C@H]4CCC[C@@H]4O)ncnc32)[C@H](O)[C@@H]1O returned LASV entry inh 9% and MARV entry inh 2%.
`CC(=O)C1=C(C)N(Cc2ccccc2)C(=O)NC1c1cccc(C(F)(F)F)c1` (stereo not given) gave MARV entry inh -7%[14.2 µM].
COCCN(C(=S)Nc1ccc(OC)cc1)C1CCN(C(C)C)CC1 was read as Pf growth 48h -4%, HCV inh -3%, HCMV antiviral -13, LASV entry inh -2%, Pf growth 96h 12µM* and MARV entry inh 10%.
`Cc1ccc(CCNC(=O)c2cc3sccc3n2Cc2ccc(C)cc2)cc1` gave HCMV antiviral -13, LASV entry inh 12%[46.1 µM] and MARV entry inh inconclusive.
Screening O=C(c1cnc(Cc2c[nH]c3ccccc23)c(I)c1)N1CCCCC1 returned HCMV antiviral -2.
`C[C@@H]1CCCCO[C@H](CN(C)Cc2ccc(C(F)(F)F)cc2)[C@H](C)CN([C@@H](C)CO)C(=O)c2cc(NC(=O)Cc3ccccc3)ccc2O1` gave HCMV antiviral -81*.
For COC(=O)C1=C(c2ccccc2OCc2ccccc2)C[C@@H]2CC[C@H]1N2C(=O)NC1CCN(Cc2ccccc2)CC1 the results were Pf growth 48h 13µM*, HCV inh inconclusive, HCMV antiviral -28 and Pf growth 96h inconclusive.
Screening COc1cccc2cc(C(=O)CS(=O)(=O)c3ccc(C)cc3)c(=O)oc12 returned Pf growth 48h 4%, HCV inh 16% and Pf growth 96h 4.7µM*.
Screening Cc1ccc(C)c(NC(=O)c2nc(-c3ccccc3)n(-c3ccccc3)n2)c1 returned HCV inh 14%, HCMV antiviral -22, LASV entry inh -30%, Pf growth 96h 9.3µM* and MARV entry inh -26%.
`COc1ccccc1-n1cnc2cc(C(=O)N3CCOCC3)ccc21` gave Pf growth 48h 10%, HCV inh 15%, HCMV antiviral 48 and Pf growth 96h 9.3µM*.
For Cc1cc(Oc2nc3ccccn3c(=O)c2/C=C(\C#N)C(=O)NC2CCS(=O)(=O)C2)ccc1Cl (stereo not given) the results were Pf growth 48h inconclusive, HCV inh inconclusive, HCMV antiviral -66*, LASV entry inh inconclusive, Pf growth 96h inconclusive and MARV entry inh inconclusive.
Cc1nc2c(-c3ccccc3)cnn2c(N)c1-c1ccccc1 was read as Pf growth 48h 45%, HCV inh inconclusive, HCMV antiviral -91*, LASV entry inh inconclusive, Pf growth 96h 21% and MARV entry inh inconclusive.
For COC(=O)C1=C(C)N(Cc2ccc(C(F)(F)F)cc2)C(=NCc2ccccc2)NC1c1cccc(F)c1 (stereo not given) the results were HCMV antiviral -99*.
`Cn1c(C(=O)N2CCN(Cc3ccc4c(c3)OCO4)CC2)cc2c(=O)n(C)c3ccccc3c21` gave HCV inh -24%, HCMV antiviral 30, Pf growth 96h 1.9µM* and MARV entry inh 0%.
`CN(c1cc(Cl)c2c(c1)OCO2)c1cc2c(c3c1ccn3C)C1CCC2C1` (stereo not given) gave HCMV antiviral -23 and LASV entry inh inconclusive.
CCOc1ccc(C2=C(C(C)=O)Sc3nnc(C)n3N2C(C)=O)cc1 was read as HCMV antiviral -11 and LASV entry inh inconclusive.
Cc1nc2c(c(=O)c3ccccc3n2C)c(=O)n1-c1ccccc1 was read as Pf growth 48h inconclusive, HCV inh 4%, HCMV antiviral 12, LASV entry inh 11%, Pf growth 96h inconclusive and MARV entry inh 2%[14.2 µM].
Screening O=C(COC(=O)c1ccccc1Cc1ccccc1)Nc1ccc(SC(F)F)cc1 returned Pf growth 48h inconclusive, HCV inh inconclusive, HCMV antiviral 45, LASV entry inh inconclusive, Pf growth 96h inconclusive and MARV entry inh inconclusive.
For COc1ccc(Cc2nc3ccc(C(=O)NCc4cc(C)no4)cc3o2)cc1OC the results were Pf growth 48h inconclusive, HCV inh -50%, HCMV antiviral 11, LASV entry inh 2%, Pf growth 96h inconclusive and MARV entry inh -18%.
`CC1CC(NC(=O)c2cc3c(=O)n4ccccc4nc3n2C)CC(C)(C)C1` (stereo not given) gave Pf growth 48h 12µM*, HCV inh inconclusive, HCMV antiviral inconclusive, LASV entry inh 14%[46.1 µM], Pf growth 96h 0% and MARV entry inh inconclusive.
For C[C@@H]1CC2[C@@H]3CC[C@H]4CC(=O)CC[C@]4(C)C3=CC[C@]2(C)[C@@]1(O)C(=O)CO (stereo not given in full) the results were Pf growth 48h -4%[0.00184 µM], HCV inh inconclusive, HCMV antiviral -101*, LASV entry inh -22%, Pf growth 96h inconclusive and MARV entry inh -16%.
Screening COc1ccc(C(=O)CSc2nnc(C3CCCCC3)n2N)c(OC)c1 returned Pf growth 48h 0%, HCV inh 10µM*, HCMV antiviral 5, LASV entry inh inconclusive, Pf growth 96h 9.3µM* and MARV entry inh inconclusive.
Screening C/C(=N/NC(=O)NC12CC3CC(CC(C3)C1)C2)c1ccccc1 returned Pf growth 48h inconclusive, HCV inh inconclusive, HCMV antiviral -62* and Pf growth 96h 0.74µM*.
For C[C@@]1(CO)[C@H](O)CC[C@@]2(C)[C@H]1CC[C@H]1C[C@@H]3C[C@@]12CC[C@]3(O)CO the results were Pf growth 48h 0.52µM*, HCV inh -20%[8.37 µM], LASV entry inh inconclusive, Pf growth 96h 0.59µM* and MARV entry inh 0.52µM*.
